Test: HepG2 liver cancer cell viability effects, profiling panel, resazurin fluorescence, 24 h, PK04 Diversity Set (AID 1172); also: test concentration not given here
Settings: higher = more signal

SMILES	z-score
CCCC[C@@H]1C[C@H]1[C@@H](NC(=O)c1ccco1)c1ccc(-c2ccccc2)cc1	-0.9
O=C1O[C@@H](c2ccccc2)[C@@H](c2ccccc2)N2[C@@H](c3ccccc3OCCO)[C@]3(C(=O)Nc4ccc(C#CC5=CCCCC5)cc43)[C@@H](C(=O)N3CCCCCCC3)[C@H]12	-0.868
O=C1NC(=O)C2C1C=CC(C(O)c1cccs1)N2Nc1ccc(Cl)cc1Cl (configuration not stated)	-1.14
COC(=O)[C@]1(CCC(=O)OC(C)(C)C)N=C(c2ccc(OCCCO)cc2)O[C@@H]1c1ccccc1CN=[N+]=[N-]	-1.72
COc1ccc(C(=O)Nc2ccc(CN3C(=O)[C@]4(O[C@H](CCO)[C@@H]([Si](C)(C)c5ccc(OC)cc5)[C@@H]4C)c4ccccc43)cc2)cc1	-5.44
CC1(C)C2C=C(C(O)C3C=CC4C(=O)NC(=O)C4N3Nc3ccc(Cl)cc3Cl)C[C@@H]1C2 (some centres not stated)	-2.13
C=C(COC)C(=O)CC[C@@H](OC(C)=O)c1ccc(CO)o1	-0.173
COC(=O)c1c(CC[C@@H](CO)NC(=O)NCCn2cc(C3(O)CCCC3)nn2)oc(C(C)=O)c1C(=O)OC	-0.777
C=C(C(=O)CC[C@@H](OC(=O)c1cccnc1)c1ccccc1OCCO)C(C)C	-0.0206
CCOC(=O)C[C@H]1[C@H](OC(=O)c2ccc(C(=O)c3ccccc3)cc2)[C@@H](NC(=O)c2ccccc2)c2cc(OCCCO)ccc2N1C(=O)c1ccc2ccccc2n1	-0.524
COc1cc(NN2C(C(O)c3ccco3)C=CC3C(=O)N(c4ccccc4)C(=O)C32)cc(OC)c1OC (configuration not stated)	-1.41
COCCCNC(=O)[C@@]1(C)c2ccccc2C(=O)N(C(C)C)[C@H]1c1ccc(CO)cc1	-0.104
